Assay outcomes (PubChem BioAssay)
Only some compounds are listed: those with a hit (about 9% of all), similar ones and a draw of the others.
HTT aggregate = mutant huntingtin aggregation inhibition; PC12 HttQ103-GFP aggregates, Acumen cytometry, 40 h; Potency, µM (doses to about 46.1 µM), for the others: top-dose activity change, negative = inhibition, actives largely listed as inhibitors; 220,000 tested, 1.1% active; further: on the % scale 0 is the no-effect control and ±100 the full control effect; nearly all actives have a fitted effect of over 60% in size
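PC12 cells stably carrying ecdysone-inducible HTT exon 1 Q103–GFP were induced with tebufenozide (100 nM final) and treated with library compounds in titration. GFP aggregates in lysates were counted by laser scanning cytometry.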
KinaseGlo FLuc = Kinase-Glo luciferase inhibition (counter-screen); Q27757; Kinase-Glo luciferase, ATP luminescence, 8 min; Potency, µM (doses to about 38.3 µM), inactives show at the highest dose activity change, negative = inhibition, actives largely listed as inhibitors; 200,000 tested, 0.28% active; AID 1379; further: on the % scale 0 is the no-effect control and ±100 the full control effect; nearly all actives have a fitted effect of over 60% in size
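Recombinant Kinase-Glo luciferase, 10 uM ATP (linear range), luciferin; imidazole pH 7.2 / KCl / MgCl2 / Tween / BSA buffer; 8 min RT; luminescence.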
HTT ATP protect = cytoprotection in Huntington HTT-Q103 PC12 cell model. 230,000 tested, 0.14% active. Potency, µM (doses to about 56.4 µM), without a hit: cytoprotection (ATP increase), most hits filed as activators. PC12 HTT-Q103 induced, cytoprotection, ATP luminescence, 40 h. AID 1471; further: % of control where 0% means no effect; nearly all actives have a fitted effect of over 45% in size
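PC12 cells with ecdysone-inducible HTT exon 1 Q103-GFP, induced with 100 nM tebufenozide and co-treated with library compounds in a dose series (1536-well, 1500 cells/well). Cytoprotection read as ATP content by ATPlite luminescence.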
LMNA splice mod = changes lamin A minigene splicing in HeLa cells; HeLa LMNA splicing GFP/RFP minigene ratio, 48 h; 200,000 tested, 0.01% active; Potency, µM (top dose mostly 46.1 µM), for inactives: at the highest dose ratio change, negative = inhibition, usual class: inhibitors; active means well fitted inhibition curve with a large enough effect in the signal ratio, with a control signal flat, not every such curve was filed as active; inconclusive means small, poorly fitted or top-dose-only effect, or effect the other way, or a change in a side signal; the % refers to the signal ratio; further: on the % scale 0 is the no-effect control and ±100 the full control effect
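S3 HeLa stable clones carrying a lamin A-EGFP splicing minigene plus DsRed2 were seeded at 600 cells/well in Opti-MEM with 2% FBS, pin-dosed and incubated 48 h at 37°C. Acumen cytometry (488 nm) gave the GFP/RFP total-intensity ratio.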
ALDH1A1 inh = blocks purified human ALDH1A1 activity; P00352; Purified ALDH1A1, NADH fluorescence, propionaldehyde substrate; Potency, µM (titrated, usually from 75.3 µM), for the others: top-dose activity, negative = inhibition, hits mostly inhibitors; 220,000 tested, 7.3% active; active means well fitted inhibition curve with a large enough effect, not every such curve was filed as active; inconclusive means small, poorly fitted or top-dose-only effect, or another doubt; inactive means no such curve, though single readings can be large or run the other way;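 further: plate controls were no enzyme wells and a reference inhibitor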
Target sequence (P00352 whole entry, looked up): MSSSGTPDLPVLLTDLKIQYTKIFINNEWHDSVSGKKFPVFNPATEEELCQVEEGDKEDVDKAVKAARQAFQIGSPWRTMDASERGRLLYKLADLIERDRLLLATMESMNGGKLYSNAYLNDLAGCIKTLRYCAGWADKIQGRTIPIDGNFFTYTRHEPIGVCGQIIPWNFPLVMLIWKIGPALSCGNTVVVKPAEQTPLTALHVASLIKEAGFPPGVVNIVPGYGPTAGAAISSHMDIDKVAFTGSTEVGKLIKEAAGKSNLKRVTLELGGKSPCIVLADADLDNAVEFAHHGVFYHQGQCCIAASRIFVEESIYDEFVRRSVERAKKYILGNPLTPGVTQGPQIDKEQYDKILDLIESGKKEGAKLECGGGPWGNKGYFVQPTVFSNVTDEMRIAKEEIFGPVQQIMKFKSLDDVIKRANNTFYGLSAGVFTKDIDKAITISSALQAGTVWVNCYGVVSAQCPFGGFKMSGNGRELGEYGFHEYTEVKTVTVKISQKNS
HPGD inh = inhibitors of human 15-hydroxyprostaglandin dehydrogenase (HPGD) | Potency, µM, for inactives: at the highest dose activity change, negative = inhibition, usual class: inhibitors | 150,000 tested, 4.3% active | purified HPGD, NADH fluorescence kinetic, PGE2 substrate | AID 894 | P15428; active means well fitted inhibition curve with a large enough effect, not every such curve was filed as active; inconclusive means small, poorly fitted or top-dose-only effect, or another doubt; inactive means no such curve, though single readings can be large or run the other way; further: on the % scale 0 is the no-effect control and ±100 the full control effect
Target sequence (P15428 whole entry, looked up): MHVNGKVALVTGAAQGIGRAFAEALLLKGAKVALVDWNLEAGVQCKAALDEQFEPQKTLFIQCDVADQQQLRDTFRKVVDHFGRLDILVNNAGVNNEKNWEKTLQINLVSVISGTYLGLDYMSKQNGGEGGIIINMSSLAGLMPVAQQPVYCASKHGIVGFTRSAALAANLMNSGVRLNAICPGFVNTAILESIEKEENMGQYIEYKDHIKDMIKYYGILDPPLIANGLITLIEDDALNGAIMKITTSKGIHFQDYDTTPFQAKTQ
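NADH formation kinetics: reaction with 30 uM PGE2 and 1 mM NAD+ (final), 20 nM enzyme, Tris-HCl pH 8 with Tween 20, after 15 min compound preincubation at room temperature. Fluorescence change, last versus first of five reads.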
Starred values were filed as active, the others as inactive; ? = inconclusive; · = not tested or not shown; [ ] = another dose, or the depositor's remark. Unless noted, the call rests on the fitted dose curve; in most records, active means well fitted curve in the direction sought with a large enough effect; inconclusive means small, poorly fitted or top-dose-only effect, or another doubt; inactive means no such curve, though single readings can be large; an effect the other way counts as inactive or inconclusive. Potency means the concentration at half of the fitted maximal effect.

SMILES	HTT aggregate	KinaseGlo FLuc	HTT ATP protect	LMNA splice mod	ALDH1A1 inh	HPGD inh
O=C(Cn1nnc(-c2ccccc2F)n1)Nc1ccc(C(=O)N2CCOCC2)cc1	21.7%	2.5%	4.5%[10 µM]	4.3%	-1.0%	39.8µM*
O=C(N/N=C\c1ccc(-c2ccc([N+](=O)[O-])cc2)o1)C1COc2ccccc2O1 (configuration not stated)	6.0%	-6.9%	·	?	0.4%	20µM*
Cc1ccccc1CN1C(=O)c2ccccc2Sc2ccc(C(=O)NCc3cccs3)cc21	·	·	·	-1.1%[46 µM]	·	·
COC(=O)c1sccc1NC(=O)C1CC(C)=C(C)CC1C(=O)O (configuration not stated)	5.4%[9.22 µM]	·	16.4%[10 µM]	·	9.2%	·
CC1(O)C(=O)C=C2C=C(c3ccc(C#N)cc3)OC=C2C1=O (configuration not stated)	·	-1.8%	14.7%	·	-15.1%	-11.0%
O=C(Nc1nnc(C2CC2)s1)c1cc(S(=O)(=O)N2CCN(c3ccccc3)CC2)ccc1Cl	-12.3%	-0.7%	-15.3%	-6.3%	-2.3%	-9.8%
COc1ccc(-c2nnn(CC#N)n2)cc1OC	-1.5%	-2.4%	-8.8%	-9.0%	12.3%	-8.9%
COC(=O)c1cc(=O)n(Cc2ccco2)c(=Nc2ccc(F)cc2)s1	-8.0%[9.22 µM]	·	10.4%[10 µM]	·	11.2µM*	·
CCN(CC)C(=O)c1ccc(Nc2nnc(C)c3ccccc23)cc1	-3.8%	11.2µM*	-2.7%[10 µM]	-12.8%	3.98µM*	2.24µM*
COc1ccc(NC(=O)c2ccc(=O)[nH]c2)cc1S(=O)(=O)N1CCCCC1	13.5%	0.5%	21.8%[10 µM]	6.8%	6.8%	-6.2%
Nc1nc(Sc2ccc(C(F)(F)F)cn2)n[nH]1	-4.0%	2.9%	-2.4%[10 µM]	19.2%	21.0%	-9.6%
O=C(c1ccccc1)N1CCN(c2ccc([N+](=O)[O-])c(N3CCOCC3)c2)CC1	6.9%	-2.2%	2.1%[10 µM]	-6.0%	0.891µM*	-9.2%
O=C(COc1ccccc1)N1CCN(c2ccc([N+](=O)[O-])c(N3CCCCC3)c2)CC1	-33.0%	-1.9%	-22.7%	6.2%	10µM*	-15.1%
CCCCc1nnc(SCc2ccc(OCC)cc2)n1N	-8.5%	1.7%	10.2%	?	7.4%	25.1µM*
Cc1cccn2c(CN(C)CC3Cc4ccccc4O3)c(C(=O)N3CCCCC3)nc12 (configuration not stated)	20.7%[9.22 µM]	·	-14.8%[10 µM]	·	?	·
CC(C)C[C@@H]1NC(=O)[C@H](Cc2ccccc2)N(C)C(=O)[C@H](C)NC(=O)c2ccccc2NC(=O)[C@H](Cc2ccc(O)cc2)N(C)C1=O	2.9%[9.22 µM]	·	-19.0%[10 µM]	·	·	·
COC(=O)c1ccc2c(=O)n(CCCN3CCCC3=O)c(=S)[nH]c2c1	13.9%	-1.8%	-1.1%[0.074 µM]	1.5%	?	?
O=C1C=C(NNC(=O)c2ccncc2)CC(c2ccccc2)C1 (configuration not stated)	9.2%	0.8%	-1.0%	2.7%[46 µM]	8.91µM*	·
CCOC(=O)c1c(C)c(C(=O)N2CCCCCC2)c(C)n1CC	-1.0%	-2.4%	-13.2%[10 µM]	-14.2%	0.1%	12.6µM*
CCn1c(CNc2ccc(C(=O)O)cc2)nc2ccccc21	-9.7%	-3.7%	-16.6%	11.1%	-9.0%	-5.8%
Cc1ccc(CNC(=O)c2ccc(Br)o2)cc1	-14.3%	-5.9%	-7.7%	-3.8%	15.8µM*	3.16µM*
Cc1csc(SCCn2c(Br)nc3c2c(=O)[nH]c(=O)n3C)n1	?	-3.8%	-37.5%	5.1%	-1.8%	0.5%
Cc1cccc(NC(=O)CS(=O)(=O)c2cccc3nsnc23)c1	·	·	·	12.4%[46 µM]	·	·
O=c1oc(Nc2ccccc2F)nc2ccccc12	?	·	-56.3%	4.2%	20µM*	·
Cc1c(NC(=S)NC(=O)c2sc3ccccc3c2Cl)cccc1C(=O)O	?	-0.9%	-88.8%	-17.0%[46 µM]	25.1µM*	·
SMILES	HTT aggregate	KinaseGlo FLuc	HTT ATP protect	LMNA splice mod	ALDH1A1 inh	HPGD inh
CCCC(=O)Nc1nc(-c2ccc3c(c2)CCN3S(C)(=O)=O)cs1	13.0%	-4.4%	-26.3%	11.5%	?	-19.2%
CCOCCCNC(=O)COC(=O)/C=C/c1ccc(S(=O)(=O)N2CCc3ccccc32)cc1	-12.0%[9.22 µM]	8.0%	-13.4%	-9.2%[46 µM]	7.94µM*	·
O=C(O)C1CC=CCC1C(=O)Nc1ccc(S(=O)(=O)N2CCCc3ccccc32)cc1 (configuration not stated)	7.1%	2.4%	-15.1%	?	22.4µM*	-14.7%
CC1=CC(C)(C)Nc2ccc(OS(=O)(=O)c3ccc(C)cc3)cc21	?	-5.8%	-27.3%	?	1.12µM*	?
O=[N+]([O-])c1ccccc1/C=N/Nc1nnc(-c2ccccc2)c(-c2ccccc2)n1	-7.3%	3.1%	17.2%[10 µM]	-6.1%	0.282µM*	0.0%
COc1ccccc1NCc1ccc([N+](=O)[O-])s1	-0.5%	0.2%	·	9.3%	14.1µM*	-9.9%
CCCC[n+]1c(-c2ccc(Cl)cc2Cl)csc1Nc1ccccc1	-9.3%	0.9%	6.7%[10 µM]	-20.0%	11.4%	-0.3%
O=C(CSc1nc2ccccc2c(=O)[nH]1)Nc1ccc(S(=O)(=O)N2CCCC2)cc1	-15.3%	1.4%	-27.1%[10 µM]	?	2.24µM*	14.1µM*
Nc1ccc(SC(F)(F)F)cc1	21.8%	0.6%	-14.7%[10 µM]	7.1%[46 µM]	20µM*	·
CCc1cc(SC#N)cc(CC)c1NC(=O)CCl	8.6%	-1.9%	·	?	14.1µM*	?
COc1cccc(C(=O)N2CCN(Cc3ccccc3[N+](=O)[O-])CC2)c1	-12.3%	2.0%	27.3%[10 µM]	-4.7%	?	0.7%
COc1ccc(-n2c(SCC(=O)N3CCCCC3)nc(O)cc2=O)cc1	27.0%	-2.9%	-7.8%[10 µM]	2.7%	22.4µM*	-7.1%
Cc1cc(C(=O)CN2C(=O)C(=O)N(CC(C)C)C2=O)c(C)n1-c1ccccc1F	-20.5%	-2.4%	-34.6%	·	?	·
CCn1c(C)cc2c(c1=O)C(c1ccccc1)C(C(=O)OC)=C(N)O2 (configuration not stated)	26.1%	-5.3%	-8.6%	?	-5.6%	-12.3%
C/C(CCC(C)C)=N\NS(=O)(=O)c1ccc(C)c([N+](=O)[O-])c1	11.5%[9.22 µM]	·	32.1%[10 µM]	·	·	·
COc1ccc(C2=C(Nc3ccc(C)cc3)c3ccccc3C2=O)cc1	15.5%	-2.2%	-12.7%[10 µM]	-14.6%	7.4%	-5.7%
O=C1COc2ccc(-c3csc(NCC4CCCO4)n3)cc2N1 (configuration not stated)	-7.2%	-0.7%	-11.4%	-0.7%	5.8%	-13.8%
CC1CCN(c2c(NCC3CCC(C(=O)N4CCCC(C)C4)CC3)c(=O)c2=O)CC1 (configuration not stated)	2.4%	-2.9%	-14.2%	-3.7%	7.1%	0.631µM*
CCn1c(=O)c(C(=O)NC(C)C)c(O)c2ccccc21	?	-2.1%	-1.0%	-22.3%	12.6µM*	-17.4%
